# Measurements as given in PubChem BioAssay AID2501 (Southern Research Specialized Biocontainment Screening …, 2010).
# The whole screen tested about 2,200 compounds, of which about 1,200 (55%) were called active. No cut-off is given here; in the data, nearly all actives have IC50 up to about 92 µM. The set was probably picked from earlier hits. The list shows a part of the results.
# Test: counter assay for TAg ATPase ADP read-out – biochemical, ADP-Hunter, fluorescence, counter-screen (AID 2501);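 note: purified T antigen ATPase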
# Details: series mostly up to 100 µM
row,SMILES,IC50
1,CCn1c(SCC(=O)c2ccc(O)c(O)c2)nnc1-c1ccc(C)cc1,6.52 µM (active)
2,CC(C)C(=O)Nc1ccc(O)c(-c2csc(N)n2)c1,10.3 µM (active)
3,Cc1cs/c(=N\N=C\c2ccc(O)cc2)n1Cc1ccco1,5.01 µM (active)
4,CCCCNC(=O)c1onc(CCl)c1C(=O)OC,inactive
5,CC(=O)Nc1cccc(NC(=O)COc2ccc3c(c2)OCO3)c1,inactive
6,C/C(=N/OC(=O)C1CC1)c1cc(-c2ccc(Cl)cc2)no1,inactive
7,COc1ccc(C(C)=O)cc1COC(=O)CCNS(=O)(=O)c1ccc(C(C)=O)cc1,inactive
8,CCCCn1nc(NS(=O)(=O)c2cccc3nonc23)c2cc3cccc(C)c3nc21,20.5 µM (active)
9,CCOc1cc(/C=C2\C(=O)NN(c3ccccc3)C2=O)cc([N+](=O)[O-])c1O,6.78 µM (active)
10,COc1ccc2c(c1OC)C(=O)N(c1ccc(O)cc1)C2,2.39 µM (active)
11,O=[N+]([O-])c1cccc(NC(=S)NCc2ccncc2)c1,inactive
12,COc1cc(-c2cc(=O)c3c(O)c(OC)c(OC)c(O)c3o2)ccc1O,inactive
13,O=c1[nH][nH]c(=S)n1C1CCCCC1,inactive
14,O=C(c1ccco1)N1CCCC(Nc2ccc3c(c2)OCCO3)C1 (centres undefined),13.5 µM (active)
15,O=c1[nH]c(/C=C\c2ccc(O)c(O)c2)nc(O)c1[N+](=O)[O-],5.5 µM (active)
16,CCOC(=O)CC(=O)CSc1nc(N)c(C#N)c(-c2ccc(Cl)cc2)c1C#N,inactive
17,Cc1cc(C(=O)c2cccs2)c(N)s1,32.8 µM (active)
18,CCN(CC)c1ccc(NC(=O)CSc2nnc(N)s2)cc1C,8.65 µM (active)
19,Oc1ccc2ccccc2c1C=Nc1ccc(N2CCOCC2)cc1,2.74 µM (active)
20,O=C(Nc1ccc(CN2CCOCC2)cc1)c1ccc(N2CCCC2)c([N+](=O)[O-])c1,inactive
21,COC(=O)Cc1cc(=O)n(-c2nc3ccccc3s2)[nH]1,inactive
22,Cc1cc(C)c2c(CCl)cc(=O)oc2c1,inactive
23,COc1cc(OC)c(-c2c3cc(O)c(=O)cc-3oc3cc(O)c(O)cc23)cc1OC,7.14 µM (active)
24,COc1ccccc1C1/C(=C(/O)c2ccc(C)cc2)C(=O)C(=O)N1CC(C)O (centres undefined),inactive
25,CN(C)c1ccc(NC(=O)CN2CCN(CC(=O)Nc3ccc(F)cc3)CC2)cc1,9.6 µM (active)
26,COc1cc(/C=N/NS(=O)(=O)c2ccc(Br)cc2)ccc1O,14.6 µM (active)

row,SMILES,IC50
1,Cc1ncc(CO)c(/C=N/NC(=O)c2cc(O)c(O)c(O)c2)c1O,inactive
2,CC(=O)NS(=O)(=O)c1ccc(N=c2ssc3c2-c2cc(C)ccc2NC3(C)C)cc1,74.3 µM (active)
3,O=Nc1c(-c2cccc([N+](=O)[O-])c2)nc2ncccn12,inactive
4,COc1ccc(-c2csc(NNC3=NCCCCC3)n2)cc1,40 µM (active)
5,C=CCNC(=S)Nc1ccc(N(C)C)cc1,1.99 µM (active)
6,COc1ccc(N2CSC3=C(C#N)C(c4cc(OC)ccc4OC)CC(=O)N3C2)c(OC)c1 (centres undefined),9.09 µM (active)
7,Cc1ccc(C(=O)C2CCN(CC(=O)Nc3ccc(N(C)C)cc3)CC2)cc1,6.37 µM (active)
8,CC(C)C1Cc2c(sc3c2c(=O)n(-c2ccccc2)c2n[nH]c(=S)n32)CO1 (centres undefined),21.9 µM (active)
9,COc1cccc([C@H](O)Cn2cc(-c3ccc(CON=C(C)C)cc3)nn2)c1,inactive
10,O=C(O)c1ccc(COc2ccccc2C=C2C(=O)c3ccccc3C2=O)cc1,inactive
11,CCOC(=O)c1ccc(S(=O)(=O)Nc2nc3cc(S(=O)(=O)NC4=NCCCCC4)ccc3s2)cc1,inactive
12,CC(C(=O)Nc1ccccc1Cl)N(c1ccccc1)S(C)(=O)=O (centres undefined),inactive
13,O=C(Cc1coc(-c2ccc(F)cc2)n1)NCc1ccccc1,inactive
14,COc1ccc(N(CC(=O)NCCc2cccc(C)c2)S(=O)(=O)c2c(C)noc2C)cc1,inactive
15,CCCCC(=O)OCC(=O)c1[nH]c(C)c(C(=O)OCC)c1C,inactive
16,COc1ccc(N2CCC(CNC(=S)Nc3c(C)cc(C)cc3C)C2)cc1 (centres undefined),12.1 µM (active)
17,C[C@]12CC[C@@H]3c4cc(O)c(O)cc4CC[C@H]3[C@@H]1CC[C@@H]2O,inactive
18,Nc1ccc(Nc2nc3ccccc3[nH]2)cc1,6.24 µM (active)
19,CC(=O)CC1OC(=O)C(Br)=C1NCc1ccccc1 (centres undefined),inactive
20,CSc1nc(-c2ccco2)nn1S(C)(=O)=O,inactive
21,CN(C)c1ccc(NS(=O)(=O)c2cccc(Cl)c2)cc1,13 µM (active)
22,CC1=C(C)CS(=O)N(S(=O)(=O)c2ccc(Cl)cc2)C1 (centres undefined),inactive
23,CN1CCC/C1=C/C=C1\SC(=S)NC1=O,7.5 µM (active)
24,CCN(c1ccccc1)S(=O)(=O)c1ccc(Cl)c(NC(=O)COC(=O)c2cc(O)c3ccccc3c2O)c1,inactive
25,COc1ccc(C2C3=C(N=C4SCC(=O)N42)c2ccccc2CC3)cc1 (centres undefined),inactive
26,COc1cc(OC)cc(C(=O)NCC(=O)N2CCN(c3ccc(O)cc3)CC2)c1,8.71 µM (active)

row,SMILES,IC50
1,COc1ccc(OC)c(CCNC(=O)Cn2sc3nc(C)cc(C)c3c2=O)c1,inactive
2,CC(C)(C)c1ccc(C(=O)n2cnc3ccccc32)cc1,inactive
3,CCOc1cc(/C=N/Nc2ncnc(Cl)c2N)ccc1O,3.29 µM (active)
4,Cc1cccc(C2c3[nH]c4ccccc4c3CCN2C(=O)c2nn(C)c(=O)c3ccccc23)n1 (centres undefined),inactive
5,O=C(NCc1ccccn1)C1CCN(S(=O)(=O)c2ccccc2)CC1,inactive
6,Cc1nc2ccccc2c(=O)n1/N=C/c1cn(-c2ccccc2)nc1-c1cccs1,inactive
7,Cc1ccccc1CN(C)C(=O)COC(=O)CSc1ccc([N+](=O)[O-])cc1,inactive
8,Cc1cc(C)nc(SSc2nc(C)cc(C)n2)n1,inactive
9,COc1cc(/C=N/NC(=S)NCCN2CCOCC2)ccc1O,2.37 µM (active)
10,CN(C)c1ccc(NC(=O)CC2NCCNC2=O)cc1 (centres undefined),4.71 µM (active)
11,Cc1ccc2c(c1)NC(=O)c1cccnc1N2,4.54 µM (active)
12,COc1cc(/C=N\NC(=O)CC(=O)NCCc2ccccc2)ccc1O,3.22 µM (active)
13,C/C(=N/NC(=O)c1cc(O)c(O)c(O)c1)c1ccc([N+](=O)[O-])cc1,inactive
14,NC(=O)C(Cc1ccccc1)N1C(=O)c2ccccc2C1=O (centres undefined),inactive
15,COC(=O)/C(=C/Nc1ccc(O)cc1)[N+](=O)[O-],3.8 µM (active)
16,CN(CCc1cn[nH]c1)Cc1nc(Cc2ccccc2F)no1,inactive
17,CC(=O)Oc1cc2cccc(OC(C)=O)c(=O)c2c(OC(C)=O)c1OC(C)=O,91.6 µM (active)
18,COc1cc(C=O)c(Cl)cc1OCC(N)=O,inactive
19,CC(=O)Oc1ccc(C(=O)Nc2ccccc2C(=O)N2CCCCC2)cc1,inactive
20,Oc1c(C(c2ccco2)N2CCN(C(c3ccccc3)c3ccccc3)CC2)sc2ncnn12 (centres undefined),inactive
21,CNc1ccc(/C=C(\C#N)C(=O)Nc2ccccn2)cc1[N+](=O)[O-],inactive
22,C=CCN(c1ccc(C(=O)Nc2cccc([N+](=O)[O-])c2)cc1)S(C)(=O)=O,inactive
23,COc1cc(/C=N/Nc2nc3ccccc3o2)cc(OC)c1O,6.58 µM (active)
24,CCOc1ccc(OCCC(=O)OCC(=O)N2CCN(S(=O)(=O)c3ccc(C)cc3)CC2)cc1,10.1 µM (active)
25,O=S(=O)(Nc1c(S(=O)(=O)c2ccccc2)c2nc3ccccc3nc2n1C1CCCCC1)c1ccccc1,inactive
26,O=C(O)C1=CC(=C(c2ccc(O)c(C(=O)O)c2)c2ccc(O)c(C(=O)O)c2)C=CC1=O,inactive

row,SMILES,IC50
1,C/C(=N/NS(=O)(=O)c1cccc([N+](=O)[O-])c1)c1c[nH]c2ccccc12,9.39 µM (active)
2,CN(C)c1ccc(NC(=O)CSc2nc3c(c(=O)[nH]2)CCCC3)cc1,2.47 µM (active)
3,CN1\C(=C/C=C/C=C/C=[N+](C)C)C(C)(C)c2ccccc21,12.3 µM (active)
4,O=C(CN1C(=O)/C(=C\c2ccco2)SC1=S)Nc1ccc(O)cc1C(=O)O,inactive
5,O=C(CNS(=O)(=O)c1cccc(Cl)c1)OCc1csc(-c2ccccc2)n1,inactive
6,CN(C)c1ccc(NS(=O)(=O)c2ccc(Cl)cc2)cc1,5.63 µM (active)
7,C=CCn1c(SCC(=O)c2ccc(O)c(O)c2)nnc1-c1ccccc1OC,10.2 µM (active)
8,CN(C)c1ccc(NC(=O)CN2CCC(N3CCCCC3)CC2)cc1,6.64 µM (active)
9,O=C(Cn1c(=O)n(Cc2ccco2)c(=O)c2c3c(sc21)CCCCC3)Nc1ccccc1,inactive
10,CCC(=Nc1ccccc1O)C1=C(O)CC(c2ccccc2)CC1=O (centres undefined),8.32 µM (active)
11,Oc1ccc(-c2nc(=S)[nH][nH]2)cc1,2.49 µM (active)
12,O=C1NN(c2cccc(Br)c2)C(=O)/C1=C\c1ccc(O)cc1,11.6 µM (active)
13,CC1(C)Cc2c(C#N)c(N3CCCC3)nc(-c3ccco3)c2CO1,inactive
14,O=c1cc(-c2ccc(Br)cc2)[nH][nH]1,12.3 µM (active)
15,Cc1cc(NC(=O)CN2CCN(c3ccc(O)cc3)CC2)no1,4.08 µM (active)
16,Cc1cc2c(N=O)c(NO)ccc2[nH]1,24.4 µM (active)
17,Nc1ccc2nc(CCCCCCCCc3nc4ccc(N)cc4[nH]3)[nH]c2c1,6.38 µM (active)
18,O=C1CCCC2=C1C(c1ccc(Br)cc1)c1c([nH]c(=S)[nH]c1=O)N2 (centres undefined),92 µM (active)
19,NC(=O)Cn1c(=O)n(Cc2ccco2)c(=O)c2c3c(sc21)CCCCC3,inactive
20,Cc1ccc(N2CSC3=C(C#N)C(c4cccs4)CC(=O)N3C2)cc1 (centres undefined),23.6 µM (active)
21,N#Cc1c(SCC(=O)Nc2nncs2)sc2c(O)cc(=O)[nH]c12,inactive
22,O=S(=O)(Nc1cc(Sc2cccc3cccnc23)c(O)c2ccccc12)c1ccc(F)cc1,inactive
23,Cc1ccc(-n2sc3ccccc3c2=O)cc1S(=O)(=O)N1CCCCC1,24.1 µM (active)
24,O=C(NCCO)c1ccc2nc(-c3ccco3)c(-c3ccco3)nc2c1,inactive
25,CCOc1cc(/C=N/n2cnnc2)ccc1O,6.86 µM (active)
26,COc1ccc(CCNC(=O)c2cc(-c3ccc4c(c3)OCO4)on2)cc1OC,inactive
